Experimental data published in the supplement of paper PMC12350171.
Counter-ions that a name gives are not always drawn.

Legend:
Settings in all cases: 20 µM
[1] = test system: Salmonella enterica typhimurium; experiment: growth AUC normalised to DMSO control (fraction of control); higher = less growth inhibition, active = hit call of the paper
Outline: (§1)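 After two anaerobic passages, pathogens were added at a starting OD578 of 0.01 to pre-reduced mGAM plates holding compound at 20 μM with 1% DMSO; hemin and NAD were supplemented for Haemophilus parainfluenzae. Sealed with breathable membranes, plates were read at OD578 hourly for 24 h, in three biological replicates. The trapezoidal rule, applied up to the exponential-to-stationary transition, gave the growth-curve AUC, which was normalised to DMSO controls on the same plate.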

Shigella flexneri = experiment: as above
Outline: as §1

Vibrio cholerae = experiment: as above
Outline: as §1

[2] = test system: Yersinia pseudotuberculosis; experiment: as above
Outline: as §1

P. vulgatus RND KO = experiment: growth AUC normalised to DMSO control (median) (fraction of control); higher = less growth inhibition, active = hit call of the paper
Outline: (§2)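 In 96-well plates of mGAM seeded at OD578 0.01, strains that had been passaged twice overnight without oxygen were exposed to approved-drug library compounds at 20 μM with 1% DMSO. Hourly OD578 readings were taken for 24 h in an anaerobic incubator. The trapezoidal-rule area under the curve, with curves truncated at entry into stationary phase, was expressed relative to same-plate vehicle wells as the median of three biological replicates.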

P. vulgatus WT = experiment: as above
Outline: as §2

[3] = test system: S. enterica typhimurium WT; experiment: as above
Outline: as §2

[4] = test system: S. enterica typhimurium tolC KO; experiment: as above
Outline: as §2

Measured: growth AUC normalised to DMSO control
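Throughout, for growth AUC normalised to DMSO control (median): active when median AUC fell below 0.1.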

C=C1C[C@H]2[C@@H]3C=C(C)C4=CC(=O)CC[C@]4(C)[C@H]3CC[C@]2(C)[C@@]1(OC(C)=O)C(C)=O [Melengestrol acetate]
inactive: [1] 0.981 | Shigella flexneri 1.05 | Vibrio cholerae 1.03 | [2] 1.03 | P. vulgatus RND KO 0.993 | P. vulgatus WT 1.02 | [3] 1.01 | [4] 0.961

COc1ccc([C@@H]2Sc3ccccc3N(CCN(C)C)C(=O)[C@@H]2OC(C)=O)cc1 [Diltiazem hydrochloride]
inactive: [1] 0.998 | Shigella flexneri 0.969 | Vibrio cholerae 1 | [2] 1.01 | P. vulgatus RND KO 0.99 | P. vulgatus WT 1 | [3] 0.995 | [4] 0.973

Nc1ncn(C2OC(CO)C(O)C2O)c(=O)n1 (configuration not stated) [Azacytidine-5]
inactive: [1] 1.02 | Shigella flexneri 1.04 | Vibrio cholerae 1.02 | [2] 1.04 | P. vulgatus RND KO 0.999 | P. vulgatus WT 0.996 | [3] 0.977 | [4] 0.963

Cn1c(=O)c2c(ncn2CC2OCCO2)n(C)c1=O [Doxofylline]
inactive: [1] 1 | Shigella flexneri 1.07 | Vibrio cholerae 1.01 | [2] 0.99 | P. vulgatus RND KO 1.02 | P. vulgatus WT 1.06 | [3] 0.999 | [4] 1

CCCC(=O)Nc1ccc(OCC(O)CNC(C)C)c(C(C)=O)c1 (configuration not stated) [Acebutolol hydrochloride]
inactive: [1] 1 | Shigella flexneri 0.995 | Vibrio cholerae 1.01 | [2] 1.01 | P. vulgatus RND KO 1.01 | P. vulgatus WT 1.01 | [3] 1 | [4] 1.01

CC(C(=O)O)c1ccc(C(=O)c2cccs2)cc1 (configuration not stated) [Suprofen]
inactive: [1] 0.987 | Shigella flexneri 1.04 | Vibrio cholerae 1.05 | [2] 1.02 | P. vulgatus RND KO 1.01 | P. vulgatus WT 1.03 | [3] 0.996 | [4] 0.995

CC(CN1c2ccccc2Sc2ccccc21)N(C)C (configuration not stated) [Promethazine hydrochloride]
inactive: [1] 0.983 | Shigella flexneri 1.03 | Vibrio cholerae 0.961 | [2] 0.957 | P. vulgatus RND KO 0.718 | P. vulgatus WT 0.682 | [3] 1 | [4] 0.98

COc1ccc(C2CNC(=O)C2)cc1OC1CCCC1 (configuration not stated) [Rolipram]
inactive: [1] 0.976 | Shigella flexneri 0.948 | Vibrio cholerae 0.945 | [2] 0.984 | P. vulgatus RND KO 1.01 | P. vulgatus WT 1.02 | [3] 1.01 | [4] 0.98

COC(=O)C1=C(C)NC(C)=C(C(=O)OC)C1c1ccccc1[N+](=O)[O-] [Nifedipine]
inactive: [1] 1 | Shigella flexneri 0.997 | Vibrio cholerae 0.971 | [2] 1 | P. vulgatus RND KO 0.987 | P. vulgatus WT 0.996 | [3] 1.01 | [4] 0.994

CN[C@@H]1[C@H](O[C@H]2[C@H](O[C@H]3[C@H](O)[C@@H](O)[C@H](N=C(N)N)[C@@H](O)[C@@H]3N=C(N)N)O[C@@H](C)[C@]2(O)C=O)O[C@@H](CO)[C@H](O)[C@H]1O [Streptomycin sulfate]
inactive: [1] 1.02 | Shigella flexneri 1.05 | Vibrio cholerae 1.06 | [2] 0.965 | P. vulgatus RND KO 1.05 | P. vulgatus WT 1.09 | [3] 0.983 | [4] 1

CC(C)C(=O)Nc1ccc([N+](=O)[O-])c(C(F)(F)F)c1 [Flutamide]
inactive: [1] 1.01 | Shigella flexneri 1.04 | Vibrio cholerae 1.01 | [2] 0.988 | P. vulgatus RND KO 1 | P. vulgatus WT 1.01 | [3] 0.985 | [4] 0.96

Cc1ccccc1N1C(=O)c2cc(S(N)(=O)=O)c(Cl)cc2NC1C (configuration not stated) [Metolazone]
inactive: [1] 0.994 | Shigella flexneri 0.984 | Vibrio cholerae 0.996 | [2] 0.991 | P. vulgatus RND KO 0.99 | P. vulgatus WT 1 | [3] 1.02 | [4] 0.997

CCCc1nc2c(C)cc(-c3nc4ccccc4n3C)cc2n1Cc1ccc(-c2ccccc2C(=O)O)cc1 [Telmisartan]
inactive: [1] 1 | Shigella flexneri 1.02 | Vibrio cholerae 1.02 | [2] 1.01 | P. vulgatus RND KO 0.852 | P. vulgatus WT 0.897 | [3] 0.996 | [4] 0.995

CCOC(=O)[C@H](CCc1ccccc1)N[C@@H](C)C(=O)N1CCC[C@H]1C(=O)O [Enalapril maleate]
inactive: [1] 1 | Shigella flexneri 1.04 | Vibrio cholerae 1.03 | [2] 1.02 | P. vulgatus RND KO 1 | P. vulgatus WT 1.02 | [3] 1.01 | [4] 0.997

CNC1(C)C2CCC(C2)C1(C)C (configuration not stated) [Mecamylamine hydrochloride]
inactive: [1] 1.02 | Shigella flexneri 1 | Vibrio cholerae 0.976 | [2] 1.02 | P. vulgatus RND KO 1.09 | P. vulgatus WT 1.09 | [3] 1.02 | [4] 1.02

CC[N+](C)(CC)CCC[n+]1c(-c2ccccc2)c2cc(N)ccc2c2ccc(N)cc21 [Propidium iodide]
inactive: [1] 0.998 | Shigella flexneri 1.06 | Vibrio cholerae 1.08 | [2] 1.01 | P. vulgatus RND KO 1.05 | P. vulgatus WT 1.06 | [3] 1.01 | [4] 1

CN[C@@H]1[C@@H](O)[C@@H](O[C@@H]2[C@@H](O)[C@H](O[C@H]3OC(CN)=CC[C@H]3N)[C@@H](N)C[C@H]2N)OC[C@]1(C)O [Sisomicin sulfate]
inactive: [1] 1 | Shigella flexneri 0.986 | Vibrio cholerae 0.996 | [2] 0.982 | P. vulgatus RND KO 0.994 | P. vulgatus WT 1 | [3] 1 | [4] 1.01

Clc1ccc(C(c2ccccc2Cl)C(Cl)Cl)cc1 (configuration not stated) [Mitotane]
inactive: [1] 1 | Shigella flexneri 0.999 | Vibrio cholerae 1.07 | [2] 1.02 | P. vulgatus RND KO 0.97 | P. vulgatus WT 0.94 | [3] 1 | [4] 0.957

O=C(O[C@@H]1C[C@@H]2C[C@H]3C[C@H](C1)N2CC3=O)c1c[nH]c2ccccc12 [Dolasetron mesilate]
inactive: [1] 1.04 | Shigella flexneri 1.01 | Vibrio cholerae 0.999 | [2] 1.01 | P. vulgatus RND KO 1.02 | P. vulgatus WT 1.04 | [3] 1.01 | [4] 0.984

CN1CCN(CCCN2c3ccccc3Sc3ccc(Cl)cc32)CC1 [Prochlorperazine dimaleate]
inactive: [1] 1.01 | Shigella flexneri 1.02 | Vibrio cholerae 0.947 | [2] 1 | P. vulgatus RND KO 1.01 | P. vulgatus WT 0.981 | [3] 0.996 | [4] 0.892

CC[C@H]1OC(=O)[C@H](C)[C@@H](O[C@H]2C[C@@](C)(OC)[C@@H](O)[C@H](C)O2)[C@H](C)[C@@H](O[C@@H]2O[C@H](C)C[C@H](N(C)C)[C@H]2O)[C@](C)(O)C[C@@H](C)C(=O)[C@H](C)[C@@H](O)[C@]1(C)O [Erythromycin]
active: [1] 0.74 | Shigella flexneri 0.6 | Vibrio cholerae 0.0246 | [2] 0.767 | P. vulgatus RND KO 0.0145 | P. vulgatus WT 0.00909 | [4] 0.00339
inactive: [3] 0.811

CN(C)C/C=C(/c1ccc(Br)cc1)c1cccnc1 [Zimelidine dihydrochloride monohydrate]
inactive: [1] 0.996 | Shigella flexneri 0.999 | Vibrio cholerae 1 | [2] 1.03 | P. vulgatus RND KO 1.04 | P. vulgatus WT 1.04 | [3] 1.02 | [4] 0.983

O=C(O)/C=C/c1ccc(Cn2ccnc2)cc1 [Ozagrel hydrochloride]
inactive: [1] 1.02 | Shigella flexneri 1.02 | Vibrio cholerae 0.995 | [2] 1.01 | P. vulgatus RND KO 1.02 | P. vulgatus WT 1.05 | [3] 1 | [4] 1

Nc1ccc(S(=O)(=O)Nc2ccnn2-c2ccccc2)cc1 [Sulfaphenazole]
active: Vibrio cholerae 0.856
inactive: [1] 1 | Shigella flexneri 1.01 | [2] 1.01 | P. vulgatus RND KO 0.989 | P. vulgatus WT 0.961 | [3] 0.998 | [4] 0.981

CC1CNc2c(cccc2S(=O)(=O)N[C@@H](CCCNC(=N)N)C(=O)N2CC[C@@H](C)C[C@@H]2C(=O)O)C1 (some centres not stated) [Argatroban]
inactive: [1] 1 | Shigella flexneri 1.03 | Vibrio cholerae 1 | [2] 1.02 | P. vulgatus RND KO 1.03 | P. vulgatus WT 1.06 | [3] 1.01 | [4] 0.996

CC1=C(C(=O)O)N2C(=O)[C@@H](NC(=O)[C@H](N)c3ccc(O)cc3)[C@H]2SC1 [Cefadroxil]
inactive: [1] 0.979 | Shigella flexneri 0.937 | Vibrio cholerae 0.967 | [2] 0.997 | P. vulgatus RND KO 1.01 | P. vulgatus WT 1 | [3] 0.996 | [4] 0.982

COCCCC/C(=N\OCCN)c1ccc(C(F)(F)F)cc1 [Fluvoxamine maleate]
inactive: [1] 0.992 | Shigella flexneri 0.974 | Vibrio cholerae 0.943 | [2] 0.993 | P. vulgatus RND KO 0.968 | P. vulgatus WT 0.963 | [3] 0.991 | [4] 0.957

CS(=O)(=O)OCCCCOS(C)(=O)=O [Busulfan]
inactive: [1] 1.01 | Shigella flexneri 1.04 | Vibrio cholerae 1.07 | [2] 1.03 | P. vulgatus RND KO 1.02 | P. vulgatus WT 0.994 | [3] 1.01 | [4] 1.01

CCN(CC)CCNC(=O)c1cc(S(C)(=O)=O)ccc1OC [Tiapride hydrochloride]
inactive: [1] 0.985 | Shigella flexneri 0.992 | Vibrio cholerae 1 | [2] 1.01 | P. vulgatus RND KO 0.961 | P. vulgatus WT 0.952 | [3] 0.992 | [4] 0.999
